# POLI inh = qHTS for Inhibitors of Polymerase Iota; DNA polymerase iota (Homo sapiens), Q9UNA4; Pol iota fluorescent replication assay, 10 min; Potency, µM (series often up to 115 µM), inactives show top-dose activity, negative = inhibition, usual class: inhibitors; 1% of 390,000 active; AID 588590, 2011; also: potency is read from the fitted curve at half-maximal effect
#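 Fluorescent replication assay read twice, at 0 min and 10 min after adding 50 nM (final) substrate. Enzyme (10 nM) and compounds were first incubated 15 min at room temperature; enzyme-free buffer wells were negative controls.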
# Pol kappa inh = qHTS for Inhibitors of Polymerase Kappa; DNA polymerase kappa (Homo sapiens), Q9UBT6; purified Pol kappa, fluorescent DNA synthesis assay, 10 min; Potency, µM (titrated, usually from 107 µM), without a hit: at the highest dose activity, negative = inhibition, usual class: inhibitors; 0.53% of 400,000 active; also: potency is read from the fitted curve at half-maximal effect; % is scaled to controls: 0 for no effect and ±100 for the full control effect
#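 Here, compound and 10 nM enzyme are combined for 15 min at room temperature; adding 50 nM substrate (final) starts DNA synthesis, tracked by fluorescence at 0 and 10 min against buffer-only wells.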
# Pol beta inh = qHTS Assay for Inhibitors of DNA Polymerase Beta | P06746 | Pol beta primer extension/strand displacement, fluorescence kinetic | Potency, µM (highest dose often 114 µM), without a hit: at the top dose activity change, negative = inhibition, most hits filed as inhibitors | 1.3% of 340,000 active; also: potency is read from the fitted curve at half-maximal effect; % is scaled to controls: 0 for no effect and ±100 for the full control effect
#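 Kinetic readout of DNA synthesis with strand displacement by Pol beta. Compound and 10 nM enzyme sit 15 min at room temperature; 50 nM substrate starts the reaction, read immediately and at 10 min.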
# PI5P4K alpha inh = qHTS for Inhibitors of phosphatidylinositol 5-phosphate 4-kinase (PI5P4K) | max response, % | AID 652105, 2013 | Phosphatidylinositol 5-phosphate 4-kinase type-2 alpha (Homo sapiens), P48426 | 1.2% of 330,000 active | PI5P4Kalpha enzyme, ADP-Glo luminescence, 60 min; stronger effect = lower value; active = max response of -50% or lower; inconclusive = between -30% and -50%; inactive = -30% or higher; also: value at the top dose of about 77 µM; % is scaled to controls: 0 for no effect and ±100 for the full control effect
#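 Human PI5P4Kalpha with substrate in 0.038 M HEPES pH 7.4, 0.28 mM EGTA, 0.1% CHAPS, 5% DMSO; reaction started with 5 microM ATP (final), 60 min at room temperature. ADP formed read by ADP-Glo luminescence.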
# WRN inhibitor = qHTS for Inhibitors of WRN Helicase; Potency, µM (series often up to 114 µM), without a hit: at the highest dose activity change, negative = inhibition, hits mostly inhibitors; Bifunctional 3'-5' exonuclease/ATP-dependent helicase WRN (Homo sapiens), Q14191; WRN helicase unwinding, fluorescent forked duplex, kinetic; AID 651768, 2012; 0.46% of 360,000 active; also: potency is read from the fitted curve at half-maximal effect; % is scaled to controls: 0 for no effect and ±100 for the full control effect; nearly all actives have a fitted effect of over 55% in size
#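 WRN at 20 nM final preincubated with compound 15 min at room temperature; reaction started with 100 nM fluorophore/quencher forked duplex oligonucleotide and 2 mM ATP final. Unwinding followed kinetically by red fluorescence (ex 525, em 598 nm).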
# Pol eta inh = qHTS for Inhibitors of Polymerase Eta; recombinant Pol eta, fluorescent DNA replication assay; Potency, µM (series often up to 114 µM), for inactives: at the highest dose activity change, negative = inhibition, usual class: inhibitors; 1.2% of 390,000 active; AID 588591, 2011; also: potency is read from the fitted curve at half-maximal effect; % is scaled to controls: 0 for no effect and ±100 for the full control effect
#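 Pol eta (10 nM) was preincubated with compounds for 15 min at room temperature, after which fluorescent replication substrate (50 nM final) was added to start the reaction. Fluorescence was read kinetically at 0 and 10 min.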
# An asterisk follows results filed as active; ? = inconclusive; · = not tested or not shown; ! = not confirmed by another sample; [ ] = another dose, or the depositor's remark. An excerpt weighted towards active compounds, which were near 2.8% of everything screened. Unless noted, calls follow the shape of the dose curve; as a rule, active = well fitted curve in the direction sought with a large enough effect; inconclusive = small, poorly fitted or top-dose-only effect, or another doubt; inactive = no such curve, though single readings can be large; an effect the other way counts as inactive or inconclusive.
SMILES,POLI inh,Pol kappa inh,Pol beta inh,PI5P4K alpha inh,WRN inhibitor,Pol eta inh
CCOc1ccc(C(=O)NCc2ccco2)cc1,?,?,22µM*,·,-13%[57.1 µM],?
Cc1cccc(Cn2cnc3c(cnn3C(C)(C)C)c2=O)c1,6%,12%,·,·,·,·
O=C1NN(c2ccccc2)C(=O)/C1=C\c1cccn1-c1ccc(Cl)c([N+](=O)[O-])c1,?,?,?,-63*,-11%[57.1 µM],20µM*
O=C(CC1SC(=O)N(c2ccccc2)C1=O)Nc1ccc(Br)cc1 (centres undefined),84%,-6%,-2%,-13,?,-18%
Cn1c(-c2ccccc2)c(/C=N/NC(=O)c2cccnc2)c2ccccc21,21%,-26%,56µM*,-7,-17%,-18%
COc1ccc(/C=C2/SC(=S)NC2=O)cc1OCc1ccccc1,40%,-9%,14%,-75*,-19%,?
COC(=O)c1ccc(CC(=O)c2c(C)cc(O)cc2O)o1,?,25µM*,?,-22,?,?
Nc1nc2ncc(C(=O)c3cc(F)ccc3O)cc2s1,16%,-1%,25%,-25,-2%,-17%
Cc1ccc(NS(=O)(=O)c2ccc3[nH]c4c(c3c2)CCCC4)cc1N(C)C,-24%,-15%,18%,·,·,-17%
COc1ccccc1-[n+]1c(C)cc(/C=C2\Sc3ccccc3N2C)cc1C,-12%,?,?,-10,?,?
O=S(=O)(Nc1nc(-c2sccc2Cl)cs1)c1cc(Cl)ccc1Cl,?,-19%,32µM*,-50*,?,?
CCOc1ccc(NC(=O)Nc2nnc(N3CCCCC3C)s2)cc1 (centres undefined),36%,-1%,1%,·,·,-18%
COc1ccc(-c2cc(C(=O)Nc3cc(C(F)(F)F)ccc3Cl)no2)cc1,-1%,-15%,-2%,·,·,-11%
Cc1nc(N=Nc2cc(S(=O)(=O)O)c3cc([N+](=O)[O-])cc(S(=O)(=O)O)c3c2)c(COP(=O)(O)O)c(C=O)c1O,5µM*,9.5µM*,2.8µM*,·,·,0.63µM*
CC(=O)Nc1ccc(/C=C/c2nc3ccccc3s2)cc1,?,4%,·,·,·,·
COc1cccc(NC(=O)C2CCN(S(=O)(=O)c3cccc4nonc34)CC2)c1,8%,4%,11%,·,·,-16%
Cc1n[nH]c(=S)n(NC(=O)CC(=O)Nn2c(=S)[nH]nc(C)c2=O)c1=O,57%,-5%,3%,10,2%,-12%
Cc1ccccc1Nc1nnc(SCC(=O)NC(=O)NCc2ccco2)s1,22µM*,?,?,·,-19%[57.1 µM],?
Cc1ccc(N2NC(=O)/C(=C\c3cc4c(cc3[N+](=O)[O-])OCO4)C2=O)cc1C,?,-17%,20µM*,-57*,?,?
O=c1[nH]c2ccc(S(=O)(=O)Nc3cc(Cl)ccc3O)cc2o1,?,?,?,·,·,89µM*

# Screening results from PubChem.
